From PMC4336329 (PLoS ONE, 2015)
About 14,000 (4.5%) of roughly 310,000 compounds showed an effect of 50% or more. Effects have a minus sign here. This is one part of a sample in which strong results are shown more often than they occur.

molecular target: human ether-à-go-go-related gene (hERG) potassium channel (human, UniProt Q12809); assay: primary screen, population patch clamp on CHO cells stably expressing hERG; higher = less effect of the substance
Description: Briefly, Chinese hamster ovary (CHO) cells stably expressing the hERG channel were dislodged from tissue culture flasks and dispensed into PPC plates. […] During the recording, background leak currents were estimated by a 100 ms step to -80 mV from an initial holding potential of -70 mV and subtracted from the subsequent current measurement. The campaign was conducted in two phases using slight differences in recording protocol. In the first phase, the initial voltage pulse used a 100 ms step to -30 mV from a holding potential of -70 mV, a 2 s conditioning step to +25 mV, and a 2 s test step to -30 mV. During the second phase of the screen, the potential during the conditioning step was raised to +45 mV. In both phases of the campaign, a secondary voltage pulse was applied using the same parameters as the second phase initial pulse. The initial and secondary pulses were applied in the absence of compound, and upon application of 1 μM and 10 μM test concentrations. […]
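Further: peak tail current of the secondary pulse compared with the same well before compound.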

Sequence of human ether-à-go-go-related gene (hERG) potassium channel (Q12809 whole entry, looked up): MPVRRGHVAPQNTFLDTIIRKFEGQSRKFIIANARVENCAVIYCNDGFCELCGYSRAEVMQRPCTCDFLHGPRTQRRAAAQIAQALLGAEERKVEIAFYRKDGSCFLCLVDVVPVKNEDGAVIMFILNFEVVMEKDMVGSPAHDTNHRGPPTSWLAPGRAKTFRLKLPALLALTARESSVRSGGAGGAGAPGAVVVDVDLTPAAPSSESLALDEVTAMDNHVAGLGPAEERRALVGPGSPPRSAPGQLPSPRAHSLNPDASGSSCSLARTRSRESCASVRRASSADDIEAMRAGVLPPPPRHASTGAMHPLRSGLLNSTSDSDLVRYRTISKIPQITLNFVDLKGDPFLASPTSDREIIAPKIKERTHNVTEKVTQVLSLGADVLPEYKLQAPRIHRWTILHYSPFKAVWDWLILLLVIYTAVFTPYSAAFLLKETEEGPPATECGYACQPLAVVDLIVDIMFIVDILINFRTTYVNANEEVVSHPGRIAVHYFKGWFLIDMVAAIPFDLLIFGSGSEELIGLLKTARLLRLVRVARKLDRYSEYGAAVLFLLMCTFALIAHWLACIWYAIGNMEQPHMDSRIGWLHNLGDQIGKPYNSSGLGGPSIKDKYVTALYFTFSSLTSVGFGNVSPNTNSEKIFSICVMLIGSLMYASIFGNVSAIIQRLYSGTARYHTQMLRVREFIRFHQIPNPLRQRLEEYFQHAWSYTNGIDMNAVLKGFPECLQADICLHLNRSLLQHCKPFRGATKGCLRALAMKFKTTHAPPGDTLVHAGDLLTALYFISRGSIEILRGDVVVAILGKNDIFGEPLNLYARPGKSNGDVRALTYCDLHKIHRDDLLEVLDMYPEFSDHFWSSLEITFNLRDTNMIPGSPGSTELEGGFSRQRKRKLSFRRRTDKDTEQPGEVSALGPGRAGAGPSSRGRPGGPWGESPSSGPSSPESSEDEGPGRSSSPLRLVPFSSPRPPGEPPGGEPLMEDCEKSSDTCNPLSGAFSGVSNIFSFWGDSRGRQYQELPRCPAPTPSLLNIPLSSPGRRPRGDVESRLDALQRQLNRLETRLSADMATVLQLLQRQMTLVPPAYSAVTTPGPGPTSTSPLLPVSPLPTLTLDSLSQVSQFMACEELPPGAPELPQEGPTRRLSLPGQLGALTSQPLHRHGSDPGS

Row | SMILES | hERG current change (%, negative = inhibition) at 10uM [%]
1 | CC1CCCCN1CCCNc1c(C=O)c(=O)[nH]c2ccccc12 (centres unmarked) | -3.96
2 | CC(C)[C@H]1CN(C)CCN1Cc1cn(C)nc1-c1cccc(Cl)c1 | -27
3 | CC(C)(C)NC(=O)Cn1c(=O)c(=O)n(Cc2ccccc2)c2ccc(Cl)cc21 | -0.233
4 | CC(C)Oc1ccc(CN2CCC(n3nccc3NC(=O)c3cccnc3)CC2)cc1 | -70.4
5 | COC(=O)C1=C(C)N(CCc2ccc(OC)c(OC)c2)C(=O)C1 | 18.5
6 | CCN(CC)c1ccc(C(=O)OCC(=O)Nc2ccc3[nH]c(=O)[nH]c3c2)cc1 | 5.58
7 | CCOC(=O)c1c(CN2CCCCC2)n(C)c2cc(Br)c(O)c(CN(C)C)c12 | -19
8 | CN(CC(=O)Nc1ccc(C#N)cc1)CC(=O)Nc1ccc(N2CCOCC2)cc1 | -56.3
9 | O=C(NCCCN1CCCC1=O)c1cc(-c2ccc3c(c2)OCO3)nc2ccccc12 | -4.06
10 | Cc1[nH]c2ccccc2c1C(=O)C(=O)N1CC=C(c2ccccc2)CC1 | -11.3
11 | Cc1cccc(/C=N/NC(=O)C2CCCNC2=O)c1 (centres unmarked) | 19
12 | CCNC(=S)N1CCCC(c2nc3ccc(C)cc3[nH]2)C1 (centres unmarked) | -2.45
13 | CCCC[n+]1c2ccccc2cc2ccccc21.[I-] | -32.9
14 | NC(=O)CSc1nnnn1-c1ccccc1Cl | 6.07
15 | COc1ccc(NC(=O)C(=O)NNC(=O)COc2ccc(Cl)cc2)c(OC)c1 | 10.5
16 | Cc1ccc(NC(=O)CSc2nnc(C(F)(F)F)n2C)cc1[N+](=O)[O-] | -73.6
17 | CCc1nc(N2CCNCC2)c(C#N)c2c1CSC(C)(C)C2 | 2.02
18 | CC(NC(=O)C1CCN(S(=O)(=O)c2ccc3c(c2)NC(=O)CO3)CC1)c1ccccc1 (centres unmarked) | -7.39
19 | CCCCNC(=O)CSc1nc2cc3c(cc2c(=O)n1CCCN(CC)CC)OCO3 | -62.6
20 | Cl.O=C(c1ccco1)N1CCN(C(c2ccccc2F)c2nnnn2CC2CCCO2)CC1 (centres unmarked) | -17.2
21 | CC(OC(=O)C1CCC(=O)N1)C(=O)Nc1cc(Cl)cc(Cl)c1 (centres unmarked) | 2.72
22 | O=C(Nc1ccccc1)/C(=C/c1ccc(F)cc1)NC(=O)c1ccco1 | -2.63
23 | Cc1ccc(-c2nc(CS(=O)CC(=O)N3CCN(c4ccc(F)cc4)CC3)c(C)o2)cc1 (centres unmarked) | -42
